Experimental data from PubChem BioAssay (Tox21).
Values without a mark were called inactive. Inconclusive results are not listed. Entries that show only a call come without a potency. Activity calls are given as the source filed them. The call rests on the fitted dose curve.

molecular target: Muscarinic acetylcholine receptor M1 (Homo sapiens) (UniProt P11229); assay: Cholinergic receptor muscarinic 1 (CHRM1) small molecule antagonists, cell-based qHTS assay (AID 1963588); conditions: CHRM1-CHO antagonist mode, calcium flux fluorescence; series mostly up to 61.5 µM; further: nearly all actives have a fitted effect of over 40% in size
How it was run: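 Compounds were tested at 15 concentrations in three independent runs. Dye-loaded CHRM1-CHO cells were exposed 5 min at room temperature before stimulation by acetylcholine added at 50nM. Intracellular calcium was read kinetically on FDSS for 3 min.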
Potency means the concentration at half of the fitted maximal effect.

Sequence of Muscarinic acetylcholine receptor M1 (Homo sapiens) (P11229 whole entry, looked up): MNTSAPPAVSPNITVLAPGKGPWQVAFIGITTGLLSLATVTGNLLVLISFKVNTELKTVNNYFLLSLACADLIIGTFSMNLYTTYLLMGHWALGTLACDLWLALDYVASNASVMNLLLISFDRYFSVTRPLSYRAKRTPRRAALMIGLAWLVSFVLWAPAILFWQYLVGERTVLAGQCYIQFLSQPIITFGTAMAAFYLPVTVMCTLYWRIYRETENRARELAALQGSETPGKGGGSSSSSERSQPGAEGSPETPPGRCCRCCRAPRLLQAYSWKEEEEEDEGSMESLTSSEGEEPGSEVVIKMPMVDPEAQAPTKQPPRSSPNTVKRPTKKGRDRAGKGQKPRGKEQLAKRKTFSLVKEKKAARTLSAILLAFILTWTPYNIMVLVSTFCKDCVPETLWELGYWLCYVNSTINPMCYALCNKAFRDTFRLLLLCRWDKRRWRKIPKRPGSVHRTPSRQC

Structure (SMILES) | Potency | activity, negative = inhibition
CC1(c2ccc(Oc3ccccc3)cc2)OC(=O)N(Nc2ccccc2)C1=O (stereo not drawn) | 5.33 µM (active) | –
C=CC(=O)NCNC(=O)C=C | inactive | –
CC(C)N(C(=O)COc1nnc(C(F)(F)F)s1)c1ccc(F)cc1 | inactive | –
Oc1cccc(Cl)c1 | inactive | –
O=c1[nH]c2ccccc2o1 | inactive | –
CN1C(=S)CN=C(c2ccccc2)c2cc(Cl)ccc21 | inactive | –
C=C(C)[C@H]1CN[C@H](C(=O)O)[C@H]1CC(=O)O | inactive | –
Oc1ccc(C2(c3ccc(O)cc3)c3ccccc3-c3ccccc32)cc1 | inactive | –
C[C@@H](N)[C@@H](O)c1ccccc1 | inactive | –
CC(C)(Cl)[N+](=O)[O-] | inactive | –
Cc1ccc2nc3sc(=O)sc3nc2c1 | – | 5.56% [at 12.6 µM]
CC1(C)CN=C(NN=C(/C=C/c2ccc(C(F)(F)F)cc2)/C=C/c2ccc(C(F)(F)F)cc2)NC1 | inactive | –
CCCCCCCCCCCCN(C)C | inactive | –
CCN(CC)C(=S)[S-].CCN(CC)C(=S)[S-].[Zn+2] | inactive | –
CC(Cc1ccc(O)cc1)NCC(O)c1cc(O)cc(O)c1 (stereo not drawn) | inactive | –
CC(Cc1ccc2c(c1)OCO2)NO (stereo not drawn) | inactive | –
CS(=O)(=O)c1ccc(C(=O)C2C(=O)CCCC2=O)c(Cl)c1COCC(F)(F)F | inactive | –
CCOP(=O)(OCC)Oc1cc(C)nc(C(C)C)n1 | inactive | –
CCOP(=S)(OCC)Oc1cc(C)nc(N(CC)CC)n1 | inactive | –
CNP(=O)(OC)Oc1ccc(C(C)(C)C)cc1Cl (stereo not drawn) | inactive | –
N#Cc1cc(I)c(O)c(I)c1 | inactive | –
COC(=O)c1ccccc1S(=O)(=O)NC(=O)Nc1nc(C)nc(OC)n1 | inactive | –
c1csc(-c2ccc(-c3cccs3)s2)c1 | inactive | –
Cc1ccccc1OP(=O)(Oc1ccccc1C)Oc1ccccc1C | inactive | –
CCOP(=S)(S)OCC | inactive | –
O=[N+]([O-])c1cccc2cccnc12 | inactive | –
CCCCC(CC)COC(=O)OOC(C)(C)C (stereo not drawn) | inactive | –
O=[N+]([O-])c1cc(C(F)(F)F)c(Cl)c([N+](=O)[O-])c1Cl | inactive | –

molecular target: Muscarinic acetylcholine receptor M1 (Homo sapiens) (UniProt P11229); assay: Cholinergic receptor muscarinic 1 (CHRM1) small molecule agonists, cell-based qHTS assay (AID 1963589); conditions: CHRM1-CHO cells, agonist mode, calcium flux fluorescence; series mostly up to 76.8 µM; further: nearly all actives have a fitted effect of over 35% in size
How it was run: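 Cells were plated and incubated 18 h at 37 C/5% CO2, loaded with calcium dye for 1 h at 37 C, then treated with compounds in DMSO. Fluorescence was recorded kinetically at 1 sec intervals.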

Structure (SMILES) | Potency | activation
CC1(c2ccc(Oc3ccccc3)cc2)OC(=O)N(Nc2ccccc2)C1=O (stereo not drawn) | inactive | –
Oc1cc(Cl)cc(Cl)c1 | inactive | –
C=CC(=O)NCNC(=O)C=C | inactive | –
COc1ccc(C(c2ccc(OC)cc2)C(Cl)(Cl)Cl)cc1 | inactive | –
CC(C)N(C(=O)COc1nnc(C(F)(F)F)s1)c1ccc(F)cc1 | inactive | –
Oc1cccc(Cl)c1 | inactive | –
CCOP(=S)(OCC)Oc1ccc(S(C)=O)cc1 (stereo not drawn) | inactive | –
O=c1[nH]c2ccccc2o1 | inactive | –
CN1C(=S)CN=C(c2ccccc2)c2cc(Cl)ccc21 | inactive | –
C=C(C)[C@H]1CN[C@H](C(=O)O)[C@H]1CC(=O)O | inactive | –
Oc1ccc(C2(c3ccc(O)cc3)c3ccccc3-c3ccccc32)cc1 | inactive | –
C[C@@H](N)[C@@H](O)c1ccccc1 | inactive | –
CC(C)(Cl)[N+](=O)[O-] | inactive | –
Cc1ccc2nc3sc(=O)sc3nc2c1 | – | -0.991% [at 15.8 µM]
CC1(C)CN=C(NN=C(/C=C/c2ccc(C(F)(F)F)cc2)/C=C/c2ccc(C(F)(F)F)cc2)NC1 | inactive | –
O=[N+]([O-])c1c(Cl)c(Cl)cc(Cl)c1Cl | 3.47 µM (active) | –
CCCCCCCCCCCCN(C)C | inactive | –
CCCCN(CCCC)C(=S)[S-].CCCCN(CCCC)C(=S)[S-].[Zn+2] | 19.5 µM (active) | –

Structure (SMILES) | Potency | activation
CCN(CC)C(=S)[S-].CCN(CC)C(=S)[S-].[Zn+2] | 13.7 µM (active) | –
CC(Cc1ccc(O)cc1)NCC(O)c1cc(O)cc(O)c1 (stereo not drawn) | inactive | –
CC(Cc1ccc2c(c1)OCO2)NO (stereo not drawn) | inactive | –
CCOP(=O)(OCC)Oc1cc(C)nc(C(C)C)n1 | inactive | –
CCOP(=S)(OCC)Oc1cc(C)nc(N(CC)CC)n1 | inactive | –
CNP(=O)(OC)Oc1ccc(C(C)(C)C)cc1Cl (stereo not drawn) | inactive | –
O=C1C(=O)c2cccc3cccc1c23 | inactive | –
N#Cc1cc(I)c(O)c(I)c1 | inactive | –
COC(=O)c1ccccc1S(=O)(=O)NC(=O)Nc1nc(C)nc(OC)n1 | inactive | –
c1csc(-c2ccc(-c3cccs3)s2)c1 | inactive | –
Cc1ccccc1OP(=O)(Oc1ccccc1C)Oc1ccccc1C | inactive | –
CCOP(=S)(S)OCC | inactive | –
CC(C)[C@H](C(=O)O[C@H](C#N)c1cccc(Oc2ccccc2)c1)c1ccc(Cl)cc1 | inactive | –
O=[N+]([O-])c1cccc2cccnc12 | inactive | –
Clc1cccc(SC2CCNCC2)n1 | inactive | –
CCCCC(CC)COC(=O)OOC(C)(C)C (stereo not drawn) | inactive | –
O=[N+]([O-])c1cc(C(F)(F)F)c(Cl)c([N+](=O)[O-])c1Cl | inactive | –
